Test [1] is described as follows: small molecules captured by biotinylated probe aFSTL3 – biochemical, small-molecule microarray, fluorescence 635/667, stem cell growth factor project, primary screen (AID 1064).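 Further: measures binding of the biotinylated anti-FSTL3 antibody to printed compounds.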 Conditions: higher = more signal.
Test [2] in a line: binders from COS7 lysate, DM2A8 probe, primary screen, torsin A project, cell lysate, small-molecule microarray, fluorescence 635/667 (AID 1065). Conditions: higher = more signal, COS7 lysate expressing mutant human TOR1A.
Test [3] is described as follows: small molecules captured by biotinylated probe aFGF2 – biochemical, small-molecule microarray, fluorescence 635/667, stem cell growth factor project, primary screen (AID 1067).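 Further: measures binding of biotinylated aFGF2 protein to printed compounds on slides; z-score merges feature fluorescence and signal-to-noise across triplicate slides.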 Conditions: higher = more signal.
The nature of test [4]: small molecules captured by biotinylated probe aFGF10 – biochemical, small-molecule microarray, fluorescence 635/667, stem cell growth factor project, primary screen (AID 1071).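 Further: score merges 667 nm spot intensity and signal to noise from triplicate slides.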 The settings on record: higher = more signal.
Test [5] addresses Neurogenic locus notch homolog protein 2 (Homo sapiens) (UniProt Q04721). Nature of the test: small molecules binding Notch2 protein – biochemical, small-molecule microarray, 635 nm fluorescence, stem cell growth factors, primary screen (AID 1073). The settings on record: higher = more signal.
The target in test [6] is Pro-neuregulin-1, membrane-bound isoform (Homo sapiens) (UniProt Q02297). Nature of the test: small molecules binding neuregulin-1 protein – biochemical, small-molecule microarray, fluorescence 635/667, psychiatric disease protein project, primary screen (AID 1075).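 Further: score combines 667 nm spot fluorescence with signal to noise.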 Conditions: NRG1 binding, 635 nm fluorescence, higher = more signal.
Test [7] concerns Neuregulin-1 EGF-like domain. Nature of the test: small molecules binding NRG1 EGF domain – biochemical, small-molecule microarray, 635 nm fluorescence, primary screen (AID 1081).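 Further: binding of the protein to compounds printed on small-molecule microarray slides.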 The settings on record: higher = more signal.
Test [8] can be described thus: FRG1 expression reporter modulators in myotubes – cell-based, C2C12 myotubes, firefly/Renilla luciferase, luminescence, FRG1 inhibition for FSHD, primary screen (AID 1084). The settings on record: FRG1 promoter luciferase, higher = more signal, called active from +8 up or from −8 down.
The nature of test [9]: small molecules captured by biotinylated probe aFST – biochemical, small-molecule microarray, fluorescence 635/667, stem cell growth factor project, primary screen (AID 1086).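 Further: score merges 667 nm fluorescence with signal-to-noise of each printed compound spot.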 Conditions: higher = more signal.
The nature of test [10]: binders of probe aHhip on microarray, primary screen, stem cell growth factor project, biochemical, small-molecule microarray, fluorescence 635/667 (AID 1087).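 Further: score merges spot fluorescence at 667nm with spot signal to noise ratio.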 The settings on record: higher = more signal.
The subject of test [11] is PRMT1 (protein arginine N-methyltransferase 1). Nature of the test: small molecules binding arginine methyltransferase PRMT1 – biochemical, small-molecule microarray, 635 nm fluorescence, primary screen (AID 1088).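 Further: binding of Prmt1 protein to compounds spotted on small-molecule microarray slides.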 The settings on record: higher = more signal.
A short description of test [12]: growth effects on S. cerevisiae YJM789 – YJM789 clinical isolate, OD600, 24 h, basal, primary screen (AID 1089).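 Further: growth of clinical yeast isolate S. cerevisiae YJM 789 seeded 1000 cells per well; test concentration not given here.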 Conditions: higher = more signal, called active from +8 up or from −8 down.
A short description of test [13]: S. pombe growth modifiers, basal conditions – strain 972, OD600, 24 h, no modulator, primary screen (AID 1090).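 Further: basal condition with compound alone and no growth modifier present; test concentration not given here.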 The settings on record: S. pombe 972 growth, higher = more signal, called active from +8 up or from −8 down.
Test [14] is described as follows: budding yeast growth modifiers under rapamycin – strain BY4716, OD600, 96 h, primary screen (AID 1091). Further: test concentration not given here. Conditions: S. cerevisiae BY4716 + rapamycin, higher = more signal, called active from +8 up or from −8 down.
Test [15] concerns the target Torsin-1A-interacting protein 2 (Homo sapiens) (UniProt Q8NFQ8). The experiment in a line: small molecules binding lysate-expressed LULL1 – cell lysate, human LULL1 lysate, 635/667 nm fluorescence, primary screen (AID 1092).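 Further: probe is lysate of COS7 cells overexpressing human LULL1; score merges per-feature 667 nm fluorescence with signal-to-noise.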 Conditions: small-molecule microarray, hLULL1 lysate binding, 635 nm fluorescence; higher = more signal.
The nature of test [16]: optical density change of DRC41 E. coli – strain DRC41, OD650, 24 h, E. coli filamentation project, primary screen (AID 1093).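 Further: MC1000 strain lacking acrAB efflux and sulA so SOS filamentation is blocked; test concentration not given here.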 Conditions: E. coli DRC41 growth, higher = more signal, called active from +8 up or from −8 down.
The nature of test [17]: probe aLefty2 binding to arrayed compounds – biochemical, biotinylated probe, 635/667 nm fluorescence, primary screen (AID 1094).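 Further: score merges spot fluorescence near 667 nm with spot signal-to-noise ratio.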 Conditions: small-molecule microarray, higher = more signal.
Test [18] concerns Noggin (protein binding on small-molecule microarray). Nature of the test: small molecules binding Noggin protein – biochemical, 635/667 nm fluorescence, primary screen (AID 1095).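 Further: score merges 667 nm feature fluorescence with signal to noise over triplicate slides.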 Conditions: 635 nm fluorescence, higher = more signal.
Test [19] concerns the target Neurogenic locus notch homolog protein 3 (Homo sapiens) (UniProt Q9UM47). The experiment in a line: small molecules binding NOTCH3 protein – biochemical, 635/667 nm fluorescence, primary screen (AID 1096). The settings on record: small-molecule microarray, 635 nm fluorescence, higher = more signal.
Test [20] in a line: probe aEGFR binding to arrayed compounds – biochemical, biotinylated probe, 635/667 nm fluorescence, primary screen (AID 1097).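 Further: probe is a biotinylated anti-EGFR antibody binding compounds printed on slides; score combines fluorescence near 667 nm and signal to noise of each spot.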 The settings on record: small-molecule microarray, higher = more signal.

Active and inactive are the calls of the source.

Pro-neuregulin-1, membrane-bound isoform (Homo sapiens), sequence (Q02297 whole entry, looked up, the tested form may be a part, canonical isoform): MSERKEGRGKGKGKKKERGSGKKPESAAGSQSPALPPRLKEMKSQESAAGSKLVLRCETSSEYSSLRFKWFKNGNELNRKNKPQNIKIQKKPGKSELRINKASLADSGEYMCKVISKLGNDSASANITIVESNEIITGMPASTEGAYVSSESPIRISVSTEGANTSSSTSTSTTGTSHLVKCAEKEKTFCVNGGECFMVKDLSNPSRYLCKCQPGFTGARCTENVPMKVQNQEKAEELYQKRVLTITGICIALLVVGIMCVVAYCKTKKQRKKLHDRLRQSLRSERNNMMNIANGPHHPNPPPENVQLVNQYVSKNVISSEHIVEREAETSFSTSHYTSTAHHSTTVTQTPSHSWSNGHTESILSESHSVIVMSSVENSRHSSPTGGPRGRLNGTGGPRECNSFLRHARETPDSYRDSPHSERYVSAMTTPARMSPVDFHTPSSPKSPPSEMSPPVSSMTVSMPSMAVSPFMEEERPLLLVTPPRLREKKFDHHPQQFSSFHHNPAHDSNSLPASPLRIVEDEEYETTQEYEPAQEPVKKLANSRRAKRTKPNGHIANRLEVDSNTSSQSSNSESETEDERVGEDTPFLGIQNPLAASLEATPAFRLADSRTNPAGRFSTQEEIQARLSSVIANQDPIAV
Neurogenic locus notch homolog protein 2 (Homo sapiens), sequence (Q04721 whole entry, looked up, canonical isoform): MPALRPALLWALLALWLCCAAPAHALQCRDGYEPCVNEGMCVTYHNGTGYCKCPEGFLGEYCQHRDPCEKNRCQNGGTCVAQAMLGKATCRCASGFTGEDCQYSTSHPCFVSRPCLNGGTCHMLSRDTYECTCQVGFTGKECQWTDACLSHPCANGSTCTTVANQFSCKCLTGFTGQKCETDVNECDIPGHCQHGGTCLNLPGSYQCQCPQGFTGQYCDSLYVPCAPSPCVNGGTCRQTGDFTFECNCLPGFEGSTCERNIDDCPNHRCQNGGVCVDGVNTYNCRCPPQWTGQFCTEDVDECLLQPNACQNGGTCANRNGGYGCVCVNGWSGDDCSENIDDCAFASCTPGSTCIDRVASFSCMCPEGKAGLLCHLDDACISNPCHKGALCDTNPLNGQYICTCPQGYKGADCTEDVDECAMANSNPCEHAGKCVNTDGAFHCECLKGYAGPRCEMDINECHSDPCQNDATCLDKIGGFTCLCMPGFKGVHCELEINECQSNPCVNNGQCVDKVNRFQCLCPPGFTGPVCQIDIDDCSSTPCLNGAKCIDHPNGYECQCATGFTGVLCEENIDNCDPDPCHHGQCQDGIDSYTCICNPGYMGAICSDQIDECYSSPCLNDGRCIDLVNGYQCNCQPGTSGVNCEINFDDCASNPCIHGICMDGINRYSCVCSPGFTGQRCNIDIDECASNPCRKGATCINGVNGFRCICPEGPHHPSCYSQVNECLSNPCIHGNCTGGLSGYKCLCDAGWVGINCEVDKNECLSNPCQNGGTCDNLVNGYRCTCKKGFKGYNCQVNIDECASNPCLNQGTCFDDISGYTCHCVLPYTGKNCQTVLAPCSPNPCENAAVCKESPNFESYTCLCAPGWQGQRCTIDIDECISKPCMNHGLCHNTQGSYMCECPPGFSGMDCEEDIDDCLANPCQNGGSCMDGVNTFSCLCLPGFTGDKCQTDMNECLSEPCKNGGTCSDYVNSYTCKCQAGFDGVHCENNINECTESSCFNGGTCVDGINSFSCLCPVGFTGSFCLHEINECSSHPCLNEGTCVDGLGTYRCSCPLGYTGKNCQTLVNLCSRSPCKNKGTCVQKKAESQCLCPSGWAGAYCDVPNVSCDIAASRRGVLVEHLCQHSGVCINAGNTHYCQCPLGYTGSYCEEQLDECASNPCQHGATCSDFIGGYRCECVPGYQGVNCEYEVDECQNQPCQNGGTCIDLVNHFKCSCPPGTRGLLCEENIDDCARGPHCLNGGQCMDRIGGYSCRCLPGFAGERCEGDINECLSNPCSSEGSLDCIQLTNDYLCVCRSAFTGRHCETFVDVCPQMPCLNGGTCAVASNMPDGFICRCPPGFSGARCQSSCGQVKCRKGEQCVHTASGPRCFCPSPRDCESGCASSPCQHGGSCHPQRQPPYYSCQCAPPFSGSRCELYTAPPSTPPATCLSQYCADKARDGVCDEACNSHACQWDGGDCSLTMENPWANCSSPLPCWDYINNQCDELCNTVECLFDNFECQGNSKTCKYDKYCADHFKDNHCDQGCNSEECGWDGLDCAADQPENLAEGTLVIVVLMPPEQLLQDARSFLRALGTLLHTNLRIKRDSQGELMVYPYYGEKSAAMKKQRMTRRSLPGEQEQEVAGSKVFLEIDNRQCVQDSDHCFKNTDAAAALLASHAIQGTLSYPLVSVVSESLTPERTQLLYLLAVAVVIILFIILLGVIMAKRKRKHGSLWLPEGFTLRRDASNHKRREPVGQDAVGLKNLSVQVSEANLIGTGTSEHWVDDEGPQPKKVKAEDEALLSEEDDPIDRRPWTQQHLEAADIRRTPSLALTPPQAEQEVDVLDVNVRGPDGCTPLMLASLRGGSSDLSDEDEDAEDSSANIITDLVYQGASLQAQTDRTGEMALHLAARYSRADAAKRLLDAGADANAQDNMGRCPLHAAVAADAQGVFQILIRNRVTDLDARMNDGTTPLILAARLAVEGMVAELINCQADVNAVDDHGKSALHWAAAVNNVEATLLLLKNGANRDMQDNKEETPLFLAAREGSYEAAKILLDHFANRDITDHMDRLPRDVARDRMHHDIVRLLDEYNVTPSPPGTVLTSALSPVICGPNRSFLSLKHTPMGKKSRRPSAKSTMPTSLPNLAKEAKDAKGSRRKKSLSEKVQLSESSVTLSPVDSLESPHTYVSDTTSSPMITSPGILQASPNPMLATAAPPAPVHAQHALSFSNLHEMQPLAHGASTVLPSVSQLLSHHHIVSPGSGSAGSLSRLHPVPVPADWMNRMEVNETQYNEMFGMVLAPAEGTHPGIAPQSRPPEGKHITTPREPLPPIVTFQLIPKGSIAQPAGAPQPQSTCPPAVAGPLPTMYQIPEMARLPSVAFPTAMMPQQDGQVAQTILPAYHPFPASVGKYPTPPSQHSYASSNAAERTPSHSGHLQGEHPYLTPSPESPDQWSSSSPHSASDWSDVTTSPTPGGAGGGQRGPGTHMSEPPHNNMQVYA
Torsin-1A-interacting protein 2 (Homo sapiens), sequence (Q8NFQ8 whole entry, looked up): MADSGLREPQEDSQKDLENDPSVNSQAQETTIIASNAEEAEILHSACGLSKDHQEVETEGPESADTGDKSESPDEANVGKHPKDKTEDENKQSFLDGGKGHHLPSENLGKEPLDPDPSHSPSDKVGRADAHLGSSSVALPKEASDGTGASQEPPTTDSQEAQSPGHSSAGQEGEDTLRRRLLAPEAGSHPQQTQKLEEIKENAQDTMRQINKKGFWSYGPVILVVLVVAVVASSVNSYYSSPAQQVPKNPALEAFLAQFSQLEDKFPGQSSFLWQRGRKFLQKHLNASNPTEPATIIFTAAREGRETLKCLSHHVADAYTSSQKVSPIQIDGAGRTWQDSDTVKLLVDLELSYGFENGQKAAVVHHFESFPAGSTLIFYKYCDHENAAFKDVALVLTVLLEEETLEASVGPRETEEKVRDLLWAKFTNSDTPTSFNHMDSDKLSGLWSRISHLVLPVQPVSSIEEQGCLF

For `O=C1O[C@@H](c2ccccc2)[C@@H](c2ccccc2)N2[C@@H](c3ccc(OCCO)cc3)[C@]3(C(=O)Nc4ccc(C#CC5=CCCCC5)cc43)[C@@H](C(=O)N3CCCCCCC3)[C@H]12`, the composite z-score in test [1] is 3.69; in [2] it was 1.51; in [3], 0.753; in test [4], 0.867; in [5], 1.49; in test [6], 1.38. Also, the composite z-score was 1.26 in test [7]; 3.12 in test [9]; 0.354 in test [10]; 1.53 in test [11]; 3.98 in test [15]; 1.6 in [17]. In addition, the composite z-score in test [18] was 1.78; in test [19], 1.03; in test [20], 1.26. For the same compound, the z-score in [8] is 1.75 (inactive); in test [12], 1.1 (inactive); in [13], -1.09 (inactive); in test [14], 2.13 (inactive); in test [16], 0.29 (inactive).

Consider `CC(C)NC(=O)[C@@]1(Cc2ccccc2I)c2ccccc2C(=O)N(Cc2ccccc2Cl)[C@H]1c1ccc(CO)cc1`, for which the composite z-score in test [1] was 0.232; in test [2] it was 0.152; in test [3], 0.028; in [4] it was 0.504; in [5], 0.917; in test [6], 1.19. In addition, the composite z-score in [7] is 1.22; in [9], 0.237; in [10], -0.0994; in test [11], 1.51; in test [15], 2.59; in [17] it was -0.0441. The composite z-score in [18] was 0.607; in [19], 1.08; in test [20] it was -0.0181. Also, the z-score in test [8] is -2.18 (inactive); in test [12], 1.14 (inactive); in [13], -0.199 (inactive); in test [14], 1.39 (inactive); in test [16], -0.406 (inactive).

Consider `COC(=O)c1c2oc(c1C(=O)OC)C(=O)NC1(CCCCC1)c1cn(nn1)C[C@H](Cc1ccccc1)NC(=O)N[C@H](CO)CC2`, for which the composite z-score in test [1] was -0.414; in test [2], -0.0111; in test [3] it was -0.13; in [4], 0.117; in test [5], 0.531; in test [6], 1.49. Besides, the composite z-score in test [7] was 1.11; in test [9], -0.224; in test [10], 0.0373; in test [11], 1.27; in test [15] it was 2.86; in test [17] it was -0.186. The composite z-score in test [18] is 0.322; in [19] it was 0.705; in test [20], -0.171. Further, the z-score in test [8] is -0.553 (inactive); in [12], 0.517 (inactive); in [13] it was 0.718 (inactive); in test [14] it was -0.466 (inactive); in [16] it was 1.52 (inactive).

For the compound `COCCOC(=O)N1C(=O)[C@@]2(c3ccccc31)[C@H](C(=O)N1CCc3cc(OC)c(OC)cc3C1)[C@H]1C(=O)O[C@H](c3ccccc3)[C@H](c3ccccc3)N1[C@@H]2c1ccc(O)cc1`, the composite z-score was -0.159 in test [1]; 0.706 in test [2]; -0.0303 in [3]; 0.647 in test [4]; 1.28 in test [5]; 0.832 in [6]. Moreover, the composite z-score in test [7] is 1.26; in test [9], -0.0345; in [10], 0.0302; in test [11] it was 1.51; in test [15], 2.85; in test [17], 0.206. The composite z-score amounted to 1.39 in test [18], 0.806 in test [19] and 0.0383 in [20]. The z-score was -2.26 (inactive) in [8]; -0.654 (inactive) in test [12]; 0.194 (inactive) in test [13]; 1.8 (inactive) in test [14]; 2.31 (inactive) in test [16].

For `C#CCNCc1ccccc1`, the composite z-score is -0.443 in test [1]; 0.0591 in test [2]; -0.114 in test [3]; 0.227 in [4]; 0.461 in test [5]; -0.358 in test [6]. Also, the composite z-score was 0.0262 in test [7]; -0.115 in [9]; -0.236 in [10]; -0.0993 in test [11]; -0.0541 in test [15]; -0.161 in test [17]. Moreover, the results for the composite z-score in [18], in test [19] and in test [20] were 0.235, 0.527 and -0.0435, respectively. Besides, the z-score was 0.938 (inactive) in test [8]; -0.514 (inactive) in [12]; -0.749 (inactive) in test [13]; -0.157 (inactive) in test [14]; -0.276 (inactive) in test [16].

The values above are taken from PubChem BioAssay.
